Experimental data reported in PubChem BioAssay AID1159580 (chemical genetic matrix, 2015).
“And” between values parts separate entries of the source, which are not always exact repeats. Identical values can stand only once. The whole screen tested about 5,500 compounds, of which about 2,000 (36%) were called active. Roughly 18% stayed inconclusive and do not appear here. Rule as the data show it: active = normalized growth mostly below about 0.91 (no sharp cut-off); inconclusive = no clear call, values can overlap the other calls; inactive = mostly above about 0.92. The list shows a part of the results.

Assay: chemical genetic growth profiling, strain panel (AID 1159580);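 also: tested at 20 µM; growth read once vehicle control cultures reached saturation at 30 °C; 1 = growth at the plate median or of vehicle wells; lower values mean less growth of the strain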
Settings: S. cerevisiae deletion strains, growth OD

Measured: normalized growth

O=C(O)CCCCCCCC(=O)O
inactive: locus YAL013W, strain DEP1, active compounds read low 0.991 | locus YAL021C, strain ccr4, active compounds read low 1.02 | locus YAL026C, strain drs2, active compounds read low 1.04 | locus YAL030W, strain snc1, active compounds read low 1.02 | locus YAL040C, strain CLN3, active compounds read low 1.01 | locus YBL061C, strain skt5, active compounds read low 1.01 | locus YBR009C, strain hhf1, active compounds read low 1.01 | locus YBR021W, strain FUR4, active compounds read low 0.999 | locus YBR023C, strain chs3, active compounds read low 1.01 | locus YBR171W, strain sec66, active compounds read low 1.03 | locus YBR229C, strain ROT2, active compounds read low 0.956 | locus YBR231C, strain swc5, active compounds read low 1.01 | locus YBR279W, strain paf1, active compounds read low 0.991 | locus YCL011C, strain gbp2, active compounds read low 1.02 | locus YCL016C, strain dcc1, active compounds read low 1.03 | locus YCL029C, strain bik1, active compounds read low 0.969 | locus YCL069W, strain vba3, active compounds read low 1.02 | locus YCR088W, strain abp1, active compounds read low 1.02 | locus YDL005C, strain med2, active compounds read low 0.986 | locus YDL035C, strain GPR1, active compounds read low 0.994 | locus YDL040C, strain nat1, active compounds read low 0.999 | locus YDL074C, strain BRE1, active compounds read low 0.982 | locus YDL101C, strain DUN1, active compounds read low 0.981 | locus YDL134C, strain PPH21, active compounds read low 0.96 | locus YDL185W, strain tfp1, active compounds read low 0.982 | locus YDL192W, strain arf1, active compounds read low 0.984 | locus YDR001C, strain nth1, active compounds read low 1.03 | locus YDR069C, strain doa4, active compounds read low 1 | locus YDR101C, strain arx1, active compounds read low 0.991 | locus YDR137W, strain rgp1, active compounds read low 0.99 | locus YDR150W, strain NUM1, active compounds read low 0.974 | locus YDR159W, strain sac3, active compounds read low 0.997 | locus YDR162C, strain NBP2, active compounds read low 0.994 | locus YDR195W, strain ref2 0.997 | locus YDR297W, strain sur2, active compounds read low 0.996 | locus YDR318W, strain mcm21, active compounds read low 0.981 | locus YDR334W, strain swr1, active compounds read low 1 | locus YDR335W, strain msn5, active compounds read low 1 | locus YDR363W, strain ESC2, active compounds read low 0.994 | locus YDR388W, active compounds read low 0.98 | locus YDR392W, strain spt3, active compounds read low 1.04 | locus YDR502C, strain sam2, active compounds read low 0.986 | locus YEL003W, strain gim4, active compounds read low 1.02 | locus YEL037C, strain rad23, active compounds read low 1 | locus YEL061C, strain CIN8 (second series), active compounds read low 1.03 | locus YEL061C, strain CIN8, active compounds read low 0.989 | locus YER002W, strain NOP16, active compounds read low 1.01 | locus YER015W, strain faa2, active compounds read low 1 | locus YER016W, strain bim1, active compounds read low 1.02 | locus YER110C, active compounds read low 0.971 | locus YER111C, strain swi4, active compounds read low 1.01 | locus YER155C, strain BEM2 (second series), active compounds read low 1.07 | locus YER155C, strain BEM2, active compounds read low 1 | locus YER167W, strain BCK2, active compounds read low 1.02 | locus YFR010W, strain ubp6, active compounds read low 1.01 | locus YGL078C, strain dbp3, active compounds read low 0.983 | locus YGL086W, strain mad1, active compounds read low 1 | locus YGL167C, strain pmr1, active compounds read low 1.02 | locus YGL173C, strain kem1, active compounds read low 1.02 | locus YGL227W, strain vid30, active compounds read low 1.02 | locus YGL240W, strain doc1, active compounds read low 1.01 | locus YGL248W, strain PDE1, active compounds read low 0.992 | locus YGL253W, strain hxk2, active compounds read low 1.02 | locus YGR078C, strain PAC10, active compounds read low 0.99 and 1.01 | locus YGR135W, strain pre9, active compounds read low 0.988 | locus YGR229C, strain SMI1, active compounds read low 1 and 0.991 | locus YGR252W, strain gcn5, active compounds read low 0.961 | locus YHR013C, strain ard1, active compounds read low 1.04 | locus YHR027C, strain rpn1, active compounds read low 1 | locus YHR030C, strain SLT2, active compounds read low 0.993 and 0.979 | locus YHR079C, strain IRE1 (second series), active compounds read low 0.988 | locus YHR079C, strain IRE1, active compounds read low 0.982 | locus YHR094C, strain hxt1, active compounds read low 0.995 | locus YHR129C, strain ARP1, active compounds read low 0.96 | locus YHR142W, strain chs7, active compounds read low 1.05 | locus YHR200W, strain rpn10, active compounds read low 0.991 | locus YIL066C, strain RNR3, active compounds read low 0.976 | locus YIL073C, strain SPO22, active compounds read low 0.952 | locus YIL125W, strain kgd1, active compounds read low 0.999 | locus YIR030C, strain dcg1, active compounds read low 0.986 | locus YJL092W, strain hpr5, active compounds read low 1.03 | locus YJL095W, strain BCK1 (second series), active compounds read low 1.01 | locus YJL095W, strain BCK1, active compounds read low 1.03 and 0.992 | locus YJL115W, strain asf1, active compounds read low 1.01 | locus YJL129C, strain trk1, active compounds read low 1.01 | locus YJL134W, strain LCB3, active compounds read low 0.991 | locus YJL154C, strain vps35, active compounds read low 1.03 | locus YJL164C, strain tpk1, active compounds read low 1.03 | locus YJL166W, strain qcr8, active compounds read low 1.02 | locus YJL168C, strain set2, active compounds read low 0.99 | locus YJL187C, strain SWE1 (second series), active compounds read low 0.976 | locus YJR043C, strain POL32, active compounds read low 0.994 | locus YJR066W, strain TOR1, active compounds read low 0.965 | locus YJR075W, strain HOC1, active compounds read low 0.985 and 0.983
